AmpC detergent: qHTS Inhibitors of AmpC Beta-Lactamase (assay with detergent); P00811; AmpC hydrolysis of nitrocefin, absorbance 480 nm, 0.01% Triton; Potency, µM (doses to about 114 µM), most hits filed as inhibitors; actives 0.041% (n = 370,000); AID 485294, 2010; further: nearly all actives have a fitted effect of over 25% in size
Target sequence (P00811 whole entry, looked up): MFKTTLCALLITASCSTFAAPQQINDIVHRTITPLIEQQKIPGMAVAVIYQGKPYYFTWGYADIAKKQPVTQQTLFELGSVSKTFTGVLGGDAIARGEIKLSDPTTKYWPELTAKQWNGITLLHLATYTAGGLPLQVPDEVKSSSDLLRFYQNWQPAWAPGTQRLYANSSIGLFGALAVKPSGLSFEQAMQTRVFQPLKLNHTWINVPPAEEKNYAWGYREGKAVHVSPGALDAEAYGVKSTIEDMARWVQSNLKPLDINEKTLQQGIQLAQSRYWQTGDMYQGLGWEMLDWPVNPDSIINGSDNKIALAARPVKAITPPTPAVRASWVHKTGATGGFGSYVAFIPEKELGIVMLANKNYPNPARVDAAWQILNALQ
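20 mM phosphate pH 7.0 + 0.01% (detergent screen) or 0.0001% Triton X-100; 5.3 nM AmpC reagent; cpd preinc 15 min RT; nitrocefin (800 uM stock) to start; A480 q20 s × 4 min; Activity was normalised to no-enzyme and no-compound control wells.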
AmpC no deterg: qHTS Inhibitors of AmpC Beta-Lactamase (assay without detergent); AmpC nitrocefin hydrolysis, absorbance 480 nm, 0.0001% Triton; Potency, µM (series often up to 57.1 µM), usual class: inhibitors; actives 0.52% (n = 330,000); P00811; AID 485341, 2010; further: nearly all actives have a fitted effect of over 20% in size
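20 mM phosphate pH 7.0 + 0.01% (detergent screen) or 0.0001% Triton X-100; 5.3 nM AmpC reagent; cpd preinc 15 min RT; nitrocefin (800 uM stock) to start; A480 q20 s × 4 min; Activity was normalised to no-enzyme and no-compound control wells.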
VACV Venus inh: qHTS for Stage-Specific Inhibitors of Vaccinia Orthopoxvirus: Venus Reporter Primary qHTS | Vaccinia virus Venus reporter expression, fluorescence | Potency, µM (series often up to 36.5 µM), most hits filed as inhibitors | actives 0.46% (n = 330,000); calls by dose curve; tested in A549 cells; further: nearly all actives have a fitted effect of over 30% in size
Vaccinia mCherry: qHTS for Stage-Specific Inhibitors of Vaccinia Orthopoxvirus: mCherry Reporter Primary qHTS; Vaccinia virus mCherry reporter infection, fluorescence; Potency, µM (highest dose often 36.5 µM), usual class: inhibitors; actives 0.63% (n = 310,000); AID 720579, 2013; calls by dose curve; tested in A549 cells; further: nearly all actives have a fitted effect of over 35% in size
Of the large screens only hits and unclear results are named; the others gave an inactive call; ! = not active in a repeat. Most compounds without a hit are left out; they make up all but 1.1% or so of the library. Unless noted, the call rests on the fitted dose curve; in most records, active means well fitted curve in the direction sought with a large enough effect; inconclusive means small, poorly fitted or top-dose-only effect, or another doubt; inactive means no such curve, though single readings can be large; an effect the other way counts as inactive or inconclusive.

C1=Cc2ccccc2/C1=C\c1ccc2c(c1)OCO2	none (no result: AmpC detergent, AmpC no deterg)
CCc1cccc(C)c1NC(=O)Cn1c(NCCO)nc2ccccc21	none
COC(=O)N/N=C/c1cn(CCOc2ccccc2OC)c2ccccc12	none (no result: VACV Venus inh, Vaccinia mCherry)
CCOC(=O)Cn1nc(-c2ccccc2)nc1-c1ccccc1	none (no result: VACV Venus inh, Vaccinia mCherry)
CNC(=S)N/N=C/c1cn(CCOc2cccc(OC)c2)c2ccccc12	AmpC no deterg inconclusive, VACV Venus inh inconclusive, Vaccinia mCherry 3.98µM
CCOC(=O)C1CCN(C(=O)c2c(C)oc3c2C(=O)c2ccccc2C3=O)CC1	AmpC detergent inconclusive, VACV Venus inh 14.1µM, Vaccinia mCherry 14.1µM
CCCN(CC(=O)Nc1ccccc1C)C(=O)CCl	VACV Venus inh 4.47µM, Vaccinia mCherry 4.47µM
COc1ccc(CCNC(=O)c2cnn(-c3nccc(-c4ccco4)n3)c2C)cc1	none (no result: AmpC detergent, AmpC no deterg)
CCN(CC)C(=O)C1=C(C)Nc2nc3ccccc3n2C1c1ccc(Cl)cc1 (stereo not drawn)	none (no result: AmpC no deterg)
OCCN1CCN(Cc2ccc3c(c2)CN(Cc2cccc4ncccc24)CCO3)CC1	none (no result: AmpC detergent, AmpC no deterg)
COc1cc(-c2ccc(C(F)(F)F)cn2)cc2c1OCCN(S(=O)(=O)C[C@]13CC[C@H](CC1=O)C3(C)C)C2	none (no result: AmpC detergent, AmpC no deterg)
Cc1ccc(OCCCCNC2CCCC(C)C2C)c(C)c1 (stereo not drawn)	VACV Venus inh 10µM, Vaccinia mCherry inconclusive
Cc1ccccc1NC(=O)Cn1nnc(C(=O)NCc2ccco2)c1N	VACV Venus inh 3.98µM, Vaccinia mCherry inconclusive
O=C(c1cnn(-c2nccc(-c3ccccc3C(F)(F)F)n2)c1C1CC1)N1CCN(CCO)CC1	none (no result: AmpC detergent, AmpC no deterg)
CCCCCc1cc(=O)oc2c(C(CCN3CCCC(C)C3)c3cc(OC)c(OC)c(OC)c3)c(OC)cc(OC)c12 (stereo not drawn)	VACV Venus inh inconclusive, Vaccinia mCherry inconclusive
O=C(O)CCCOc1ccc(Cl)cc1Cl	VACV Venus inh inconclusive, Vaccinia mCherry active! (no result: AmpC detergent, AmpC no deterg)
Cn1c(-c2ccncc2)nc2cc(C(=O)N3CCCC3c3nccs3)cc(NC(=O)C3CCC3)c21 (stereo not drawn)	none (no result: AmpC detergent, AmpC no deterg)
Cc1cc(=O)c(C(=O)NCCc2ccccn2)c2n1-c1ccccc1SC(c1cccs1)C2 (stereo not drawn)	none (no result: AmpC detergent, AmpC no deterg)
CN1C2CCC1/C(=C\c1ccccc1F)C(=O)/C2=C/c1ccccc1F	VACV Venus inh inconclusive, Vaccinia mCherry 11µM
COc1ccc(C(CCNC(C)c2ccccc2)C(C)C)cc1 (stereo not drawn)	none
O=C(NC(=S)NCc1ccccc1)c1cccc([N+](=O)[O-])c1	none (no result: VACV Venus inh, Vaccinia mCherry)
COc1cc2c(cc1OC)C(Cc1ccc(O)cc1)NCC2 (stereo not drawn)	AmpC detergent inconclusive
COc1ccc(C=NNc2nc3ccccc3s2)cc1	Vaccinia mCherry inconclusive (no result: AmpC detergent, AmpC no deterg)
Cc1cc(Nc2ccccc2O)nc(C)n1	none (no result: AmpC no deterg)
CC(C)Cc1cc(C(=O)NCC2Cc3cc(F)cc(-c4ccccn4)c3O2)no1 (stereo not drawn)	none (no result: AmpC detergent, AmpC no deterg)
O=C(CN1CCCc2ccccc21)N/N=C/c1c(O)ccc2ccccc12	VACV Venus inh inconclusive, Vaccinia mCherry 11.2µM
O=C(NN=Cc1ccccc1O)c1cccc([N+](=O)[O-])c1	VACV Venus inh inconclusive, Vaccinia mCherry 1.12µM (no result: AmpC detergent, AmpC no deterg)
CC(C)c1ccc(CN2CCC3(CCC(CNC(=O)c4ccn(C)n4)O3)CC2)cc1 (stereo not drawn)	none (no result: AmpC detergent, AmpC no deterg)
Cc1cccc(Nc2cc(C)c3c(O)cccc3n2)c1C	AmpC detergent inconclusive, VACV Venus inh inconclusive, Vaccinia mCherry 14µM
O=[N+]([O-])c1ccc(-[n+]2ccc3ccccc3c2)c([N+](=O)[O-])c1	VACV Venus inh inconclusive, Vaccinia mCherry 10µM
Cc1ccc(-c2ccnc(-n3ncc(C(=O)NCCN4CCOCC4)c3C3CC3)n2)o1	none (no result: AmpC detergent, AmpC no deterg)
COc1cc2nc(N3CCCN(C)CC3)nc(NC3CCN(Cc4ccccc4)CC3)c2cc1OC	VACV Venus inh 11.2µM!, Vaccinia mCherry inconclusive (no result: AmpC detergent, AmpC no deterg)
COC(=O)c1c(C)oc2c1cc(NS(=O)(=O)c1cccs1)c1ccccc12	AmpC no deterg 11µM
CO[C@@]1(NC(=O)Cc2cccs2)C(=O)N2C(C(=O)O)=C(COC(N)=O)CS[C@@H]21	AmpC detergent 40µM
O=C(/C=C/c1ccco1)Oc1cc(Br)cc(/C=N/NC(=O)c2ccccc2O)c1	VACV Venus inh inconclusive, Vaccinia mCherry 2.8µM
O=C(CCNS(=O)(=O)c1cccs1)N1CCN(c2cccc(C(F)(F)F)c2)CC1	none
CC(NC(=O)Nc1nnc(C(F)(F)F)s1)(C(F)(F)F)C(F)(F)F	VACV Venus inh 2.51µM, Vaccinia mCherry 3.98µM
Cc1c(C(=O)NC2CCCCC2)sc2ncnc(NCCN(C)C)c12	none (no result: AmpC detergent, AmpC no deterg)
CCc1cccc(C)c1NC(=O)COC(=O)c1c2c(nc3ccccc13)/C(=C\c1cccs1)CCC2	none
CCCC[C@@H](C)C[C@@H](C)C(=O)N(C)[C@@H](CC(C)C)C(=O)N[C@H](C(=O)N(C)[C@H](C(=O)N1C[C@@H](O)C[C@H]1C(=O)N1C(=O)C=C[C@@H]1C)C(C)C)C(C)OC(C)=O (stereo partly drawn)	VACV Venus inh 10µM, Vaccinia mCherry inconclusive (no result: AmpC detergent)
O=C1/C(=C/Nc2ccc3c(c2)OCO3)CCc2ccccc21	Vaccinia mCherry inconclusive
CCC1(C2CCN(Cc3c(C)[nH]c4ccccc34)CC2)NC(=O)N(Cc2ccc3c(c2)OCO3)C1=O (stereo not drawn)	none (no result: AmpC detergent, AmpC no deterg)
O=C(N/N=C/c1ccc(O)cc1)Nc1cccc2nsnc12	VACV Venus inh inconclusive, Vaccinia mCherry 10µM
COc1cc(NC(=O)CN2C(=O)NC(C)(CC(C)C)C2=O)cc(OC)c1 (stereo not drawn)	AmpC no deterg 0.89µM
COc1ccc(CN2c3c(Br)cccc3C(=O)CS2(=O)=O)cc1	AmpC no deterg 13µM, Vaccinia mCherry inconclusive (no result: AmpC detergent)
O=C(O)c1cccc(-n2cccc2/C=C2/NC(=O)N(c3ccc(Cl)cc3)C2=O)c1	AmpC no deterg 13µM
O=C(c1ccnc(-n2cnnn2)c1)N1CCOc2ccc(C(O)CCc3ccccc3)cc2C1 (stereo not drawn)	none (no result: AmpC detergent, AmpC no deterg)
N[C@@H](Cc1cc(I)c(Oc2ccc(O)c(I)c2)c(I)c1)C(=O)O	AmpC detergent inconclusive, AmpC no deterg 3.2µM!, VACV Venus inh 10µM!, Vaccinia mCherry 32µM!
COc1ccc2ccccc2c1CN1CCC2(CCC(CNC(=O)c3ccccc3)O2)CC1 (stereo not drawn)	none (no result: AmpC detergent, AmpC no deterg)
Cc1cc(Cc2cc(C)c(O)c(CO)c2)cc(CO)c1O	Vaccinia mCherry 5.6µM (no result: AmpC detergent, AmpC no deterg)
COc1ccc(C(=O)/C=C/c2ccc(OC)c(Cn3nnc4ccccc43)c2)cc1	VACV Venus inh inconclusive, Vaccinia mCherry 13µM
CCC(C)NC(=O)CSc1nnc(-c2cc(-c3cccs3)nc3ccccc23)o1 (stereo not drawn)	VACV Venus inh 2.8µM (no result: Vaccinia mCherry)
CCNC(=O)c1c(NC(=O)c2nc(SC)ncc2Cl)sc2c1CCCC2	none (no result: AmpC detergent, AmpC no deterg)
COC(=O)C1CCN(Cc2ccc3c(c2)CN(C(=O)c2cc(-c4ccc(C)o4)[nH]n2)CCO3)CC1	none (no result: AmpC detergent, AmpC no deterg)
O=C(NC1CC1)C(=O)c1c(-c2ccccc2)[nH]c2ccccc12	AmpC detergent inconclusive
O=C(CCl)Nc1cccc2ncccc12	VACV Venus inh inconclusive, Vaccinia mCherry 3.55µM
Cc1cccc(N2CC(C(=O)Nc3nnc(SCC(=O)Nc4nccs4)s3)CC2=O)c1 (stereo not drawn)	AmpC detergent inconclusive
COc1ccc(C(=O)/C=C/Nc2ccc([N+](=O)[O-])cc2C)c(OC)c1	AmpC no deterg 1.3µM (no result: VACV Venus inh, Vaccinia mCherry)

Bioassay records (PubChem BioAssay)
